From PubChem BioAssay (Tox21)
“And” between values parts separate entries of the source, which are not always exact repeats. Equal values may be shown once. Results filed as inconclusive are left out. The source made the active and inactive calls. Unless noted, the call rests on the fitted dose curve; in most records, active means well fitted curve in the direction sought with a large enough effect in the repeat runs; inconclusive means weak or mixed curves; inactive means no such curve, though single readings can be large; an effect the other way counts as inactive or inconclusive.

How the values were obtained:
[1] = target: Thyrotropin receptor (Homo sapiens) (UniProt P16473); assay: qHTS assay to identify small molecule agonists of the thyroid stimulating hormone receptor (TSHR) signaling pathway (AID 1224843; calls by dose curve; further: nearly all actives have a fitted effect of over 45% in size)
Sequence of Thyrotropin receptor (Homo sapiens) (P16473 whole entry, looked up): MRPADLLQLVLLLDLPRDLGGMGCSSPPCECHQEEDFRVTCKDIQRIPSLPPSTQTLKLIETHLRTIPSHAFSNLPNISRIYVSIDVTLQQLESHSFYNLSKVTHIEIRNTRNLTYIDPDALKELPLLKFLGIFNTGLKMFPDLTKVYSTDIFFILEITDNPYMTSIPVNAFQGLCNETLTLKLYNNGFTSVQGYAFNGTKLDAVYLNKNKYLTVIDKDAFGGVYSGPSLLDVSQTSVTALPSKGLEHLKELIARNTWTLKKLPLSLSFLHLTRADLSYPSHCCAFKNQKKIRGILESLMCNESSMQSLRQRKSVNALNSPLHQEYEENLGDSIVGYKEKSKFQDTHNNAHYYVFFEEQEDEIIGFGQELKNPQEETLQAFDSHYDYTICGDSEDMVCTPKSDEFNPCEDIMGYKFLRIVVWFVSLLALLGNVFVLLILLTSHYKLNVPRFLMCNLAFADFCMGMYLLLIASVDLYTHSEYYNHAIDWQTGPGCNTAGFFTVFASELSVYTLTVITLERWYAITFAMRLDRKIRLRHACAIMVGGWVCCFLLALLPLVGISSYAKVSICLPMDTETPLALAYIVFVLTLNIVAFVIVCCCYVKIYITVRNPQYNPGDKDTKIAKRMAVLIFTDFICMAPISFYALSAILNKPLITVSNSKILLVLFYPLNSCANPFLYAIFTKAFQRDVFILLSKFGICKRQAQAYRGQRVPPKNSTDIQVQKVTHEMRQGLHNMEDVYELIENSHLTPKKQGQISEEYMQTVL
Outline: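 HEK293 cells stably bearing the thyrotropin receptor were plated at 800 cells/well and challenged with compound (30 min, RT). Accumulated cAMP was quantified via cAMP-d2 competing for cryptate-tagged antibody.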

[2] = qHTS assay to identify small molecule agonists of the hypoxia (HIF-1) signaling pathway - cell viability counter screen (AID 1224844; calls by dose curve; further: nearly all actives have a fitted effect of over 50% in size; further: potency means the concentration at half of the fitted maximal effect)
Outline: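 ME-180 HRE-bla cells, 2,000/well, 0.5% dialyzed FBS; 5 hr settle, 17 hr compound at 37C/5% CO2; CCF4-AM reporter read first, then CellTiter-Glo luminescence after 30 min RT.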

[3] = qHTS assay to identify small molecule agonists of H2AX (AID 1224845; active means well fitted activation curve with a large enough effect in the signal ratio in the repeat runs, not every such curve was filed as active; the % refers to the signal ratio)
Outline: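 Phospho-H2AX Ser139 measured by HTRF (ex 320 nm; em 665 and 620 nm) after 24 hr antibody incubation. Compounds, 15 concentrations, 0.76% DMSO, were applied to CHO-K1 cells for 3hr at 37C before lysis.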

[4] = qHTS assay to identify small molecule agonists of the hypoxia (HIF-1) signaling pathway (AID 1224846; active means well fitted activation curve with a large enough effect in the signal ratio in the repeat runs, not every such curve was filed as active; the % refers to the signal ratio)
Outline: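 Cell line: CellSensor HRE-bla ME-180; 2,000 cells/well; 0.5% dialyzed FBS; 5 h preincubation; DMSO compound pin transfer; 17 h, 37C, 5% CO2; CCF4-AM added; bla FRET signal scored for activation.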

[5] = qHTS assay to identify small molecule agonists of H2AX - cell viability counter screen (AID 1224847; calls by dose curve; further: nearly all actives have a fitted effect of over 30% in size; further: potency means the concentration at half of the fitted maximal effect)
Outline: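 After overnight plating of 1000 CHO-K1 cells per well, a 15-concentration compound series was applied for 3 hr at 37C. Luminescence from CellTiter-Glo, read following 30 min at room temperature, reflected cell viability.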

[6] = qHTS assay to identify small molecule antagonists of the estrogen related receptor (ERR) signaling pathway from Tox21 library (AID 1224848); further: nearly all actives have a fitted effect of over 50% in size; further: potency means the concentration at half of the fitted maximal effect
Outline: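 Reading was by luminescence 30 min after ONE-Glo addition. Before that, ERR cells at 2,000 per well had rested 6 h at 37 C/5% CO2 and then received pin-tooled compounds in DMSO for 18 h at 37 C.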

[7] = qHTS assay to identify small molecule agonists of the estrogen related receptor (ERR) signaling pathway from Tox21 library (AID 1224849; calls by dose curve; further: nearly all actives have a fitted effect of over 15% in size); conditions: ERR reporter cell line, ONE-Glo luciferase, 18 h; at 92.4 µM (top of the series) unless noted
Outline: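 ERR cells, 6 h pre-incubation 37 C/5% CO2; cpd in DMSO pinned; 18 h 37 C; ONE-Glo added, 30 min RT; luminescence read. Agonist mode, qHTS.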

[8] = qHTS RealTime-Glo MT Cell Viability Assay in HepG2 cells - 24 hour (AID 1224867); further: nearly all actives have a fitted effect of over 50% in size; further: potency means the concentration at half of the fitted maximal effect
Outline: (§1)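 HepG2 cells were seeded at 600 cells/well together with NanoLuc luciferase and a cell-permeant prosubstrate, preincubated 5 h at 37 C/5% CO2, then pin-dosed with compounds in DMSO. Nonlytic luminescence from viable cells was read at each time point.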

[9] = qHTS RealTime-Glo MT Cell Viability Assay in HEK293 cells - 32 hour (AID 1224868); further: nearly all actives have a fitted effect of over 50% in size; further: potency means the concentration at half of the fitted maximal effect
Outline: (§2)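 HEK293 cells were seeded at 600 cells/well together with NanoLuc luciferase and cell-permeant prosubstrate, preincubated 5 h at 37 C/5% CO2, then given compound in DMSO by pintool. Luminescence from viable-cell prosubstrate reduction was read repeatedly over 40 h.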

[10] = qHTS RealTime-Glo MT Cell Viability Assay in HepG2 cells - 40 hour (AID 1224870); further: nearly all actives have a fitted effect of over 50% in size; further: potency means the concentration at half of the fitted maximal effect
Outline: (§3)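 Real-time viability: cells seeded at 600 per well together with NanoLuc and cell-permeant prosubstrate, compounds added after 5 h incubation. Luminescence tracked at 0, 8, 16, 24, 32 and 40 h of exposure.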

[11] = A CellTox Green Cytotoxicity Assay to monitor cytotoxicity in HEK293 cells - 40 hour (AID 1224871); further: nearly all actives have a fitted effect of over 45% in size; further: potency means the concentration at half of the fitted maximal effect
Outline: (§4)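 Nonlytic real-time cytotoxicity: HEK293 + CellTox Green reagent plated, 5 h preincubation, pintool compound addition (23 nL in DMSO), 37 C for 40 h, fluorescence measured at successive time points.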

[12] = qHTS RealTime-Glo MT Cell Viability Assay in HepG2 cells - 8 hour (AID 1224873); further: nearly all actives have a fitted effect of over 55% in size
Outline: as §3

[13] = qHTS RealTime-Glo MT Cell Viability Assay in HEK293 cells - 40 hour (AID 1224874); conditions: RealTime-Glo luminescence; max response: hits give low values; further: nearly all actives have a fitted effect of over 50% in size; further: potency means the concentration at half of the fitted maximal effect
Outline: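 Cells were seeded together with NanoLuc luciferase and a prosubstrate that viable cells reduce to a luciferase substrate. After a 5 h incubation at 37 C/5% CO2, compounds were added and luminescence was measured repeatedly during 40 h of treatment.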

[14] = A CellTox Green Cytotoxicity Assay to monitor cytotoxicity in HEK293 cells - 24 hour (AID 1224875); further: nearly all actives have a fitted effect of over 45% in size
Outline: as §4

[15] = A CellTox Green Cytotoxicity Assay to monitor cytotoxicity in HepG2 cells - 16 hour (AID 1224876); further: nearly all actives have a fitted effect of over 45% in size; further: potency means the concentration at half of the fitted maximal effect
Outline: (§5)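 Read-out is fluorescence of a cyanine dye excluded from live cells that stains DNA of dead HepG2 cells, with signal proportional to cytotoxicity. Plates were read at 0, 8, 16, 24, 32 and 40 h after compound addition.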

[16] = qHTS RealTime-Glo MT Cell Viability Assay in HepG2 cells - 32 hour (AID 1224877); further: nearly all actives have a fitted effect of over 55% in size; further: potency means the concentration at half of the fitted maximal effect
Outline: as §1

[17] = A CellTox Green Cytotoxicity Assay to monitor cytotoxicity in HepG2 cells - 24 hour (AID 1224878); further: nearly all actives have a fitted effect of over 45% in size; further: potency means the concentration at half of the fitted maximal effect
Outline: as §5

[18] = A CellTox Green Cytotoxicity Assay to monitor cytotoxicity in HepG2 cells - 40 hour (AID 1224879); further: nearly all actives have a fitted effect of over 40% in size; further: potency means the concentration at half of the fitted maximal effect
Outline: as §5

[19] = A CellTox Green Cytotoxicity Assay to monitor cytotoxicity in HEK293 cells - 0 hour (AID 1224869); further: nearly all actives have a fitted effect of over 50% in size
Outline: as §4

[20] = qHTS RealTime-Glo MT Cell Viability Assay in HEK293 cells - 16 hour (AID 1224872)
Outline: as §2
On the % scale 0 is the no-effect control and ±100 the full control effect.

COc1cc(C(=O)NCCCCCC(=O)O)cc(OC)c1OC
inactive: Potency [1] | Potency [2] | Potency [3] | outcome [4] | Potency [5] | Potency [6] | activity change, positive = activation [7] 1.72% [at 42.5 µM] | Potency [8] | Potency [9] | Potency [10] | Potency [11] | Potency [12] | max response [13] 1.12% | Potency [14] | Potency [15] | Potency [16] | Potency [17] | Potency [18]

CC(=O)Nc1ccc(C)cc1C
inactive: Potency [1] | Potency [2] | Potency [3] | outcome [4] | Potency [5] | Potency [6] | activity change, positive = activation [7] 0.262% | Potency [8] | Potency [9] | Potency [19] | Potency [10] | Potency [20] | Potency [12] | max response [13] -0.695% | Potency [14] | Potency [16] | Potency [17] | Potency [18]

CC(=O)OCC(=O)NCCCOc1cccc(CN2CCCCC2)c1
inactive: Potency [1] | Potency [2] | Potency [3] | outcome [4] | Potency [5] | Potency [6] | activity change, positive = activation [7] 4.2% [at 42.5 µM] | Potency [8] | Potency [9] | Potency [10] | Potency [11] | Potency [20] | Potency [12] | max response [13] 1.71% | Potency [14] | Potency [16] | Potency [17] | Potency [18]

CC(C)(O)c1ccc(CNC(=O)c2cccnc2Oc2ccc3nonc3c2)cc1
active: Potency [6] 54500 nM
inactive: Potency [1] | Potency [2] | Potency [3] | outcome [4] | Potency [5] | activity change, positive = activation [7] -39.3% | Potency [8] | Potency [19] | Potency [10] | Potency [11] | Potency [12] | Potency [14] | Potency [15] | Potency [16] | Potency [17] | Potency [18]

CCCCCC[C@@H](O)C/C=C\CCCCCCCC(=O)O
inactive: Potency [1] | Potency [2] | Potency [3] | outcome [4] | Potency [5] | Potency [6] | activity change, positive = activation [7] -0.13% | Potency [8] | Potency [9] | Potency [19] | Potency [10] | Potency [11] | Potency [20] | Potency [12] | max response [13] 13.2% | Potency [14] | Potency [15] | Potency [16] | Potency [17] | Potency [18]

c1ccc2c(c1)CCc1ccccc1N2
active: Potency [5] 101000 nM | Potency [11] 49200 nM
inactive: Potency [1] | Potency [2] | Potency [3] | outcome [4] | Potency [8] | Potency [9] | Potency [19] | Potency [10] | Potency [20] | Potency [12] | max response [13] -22.1% and -5.28% | Potency [14] | Potency [15] | Potency [16] | Potency [17] | Potency [18]

O[C@@H]1CO[C@H]2[C@@H]1OC[C@@H]2O
inactive: Potency [1] | Potency [2] | Potency [3] | outcome [4] | Potency [5] | Potency [8] | Potency [9] | Potency [19] | Potency [10] | Potency [11] | Potency [20] | Potency [12] | max response [13] 8.95% | Potency [14] | Potency [15] | Potency [16] | Potency [17] | Potency [18]

CCC(OCCCOC)OC(C)=O (stereo not given)
inactive: Potency [1] | Potency [2] | Potency [3] | outcome [4] | Potency [5] | Potency [8] | Potency [9] | Potency [19] | Potency [10] | Potency [11] | Potency [20] | Potency [12] | max response [13] 3.03% | Potency [14] | Potency [15] | Potency [16] | Potency [17] | Potency [18]

CCC1(CO)COCOC1
inactive: Potency [1] | Potency [2] | Potency [3] | outcome [4] | Potency [5] | Potency [6] | activity change, positive = activation [7] 7.78% | Potency [8] | Potency [9] | Potency [10] | Potency [20] | Potency [12] | max response [13] -7.69% | Potency [14] | Potency [16] | Potency [17] | Potency [18]

CCC(=O)OC
inactive: Potency [1] | Potency [2] | Potency [3] | outcome [4] | Potency [5] | Potency [8] | Potency [9] | Potency [19] | Potency [10] | Potency [11] | Potency [20] | Potency [12] | max response [13] 4.28% | Potency [14] | Potency [15] | Potency [16] | Potency [17] | Potency [18]

CC(C)C[C@H](NC(=O)[C@H](CCc1ccccc1)NC(=O)CN1CCOCC1)C(=O)N[C@@H](Cc1ccccc1)C(=O)N[C@@H](CC(C)C)C(=O)[C@@]1(C)CO1
active: Potency [2] 213 nM | Potency [6] 59.6 nM | Potency [8] 67.4 nM | Potency [9] 37.9 nM | Potency [10] 23.9 nM | Potency [11] 75.6 nM | Potency [13] 26.8 nM | Potency [15] 10700 nM | Potency [16] 26.8 nM | Potency [17] 268 nM | Potency [18] 16.9 nM
inactive: Potency [1] | Potency [3] | outcome [4] | Potency [5] | activity change, positive = activation [7] -67.1% [at 42.5 µM] | Potency [19] | Potency [12] | Potency [14]

O=C(O)c1ccc(OCCCOc2ccc(C(=O)O)cc2)cc1
inactive: Potency [1] | Potency [2] | Potency [3] | outcome [4] | Potency [5] | Potency [6] | activity change, positive = activation [7] 7.07% [at 42.5 µM] | Potency [8] | Potency [9] | Potency [19] | Potency [10] | Potency [11] | Potency [20] | Potency [12] | max response [13] 1.73% | Potency [14] | Potency [15] | Potency [16] | Potency [17] | Potency [18]

CC(C)C=O
inactive: Potency [1] | Potency [2] | Potency [3] | outcome [4] | Potency [5] | Potency [6] | activity change, positive = activation [7] 0.557% | Potency [8] | Potency [9] | Potency [19] | Potency [10] | Potency [11] | Potency [20] | Potency [12] | max response [13] 0.0745% | Potency [14] | Potency [15] | Potency [16] | Potency [17] | Potency [18]

C=COCC(C)C
inactive: Potency [1] | Potency [2] | Potency [3] | outcome [4] | Potency [5] | Potency [6] | activity change, positive = activation [7] -0.119% | Potency [8] | Potency [10] | Potency [11] | Potency [12] | Potency [14] | Potency [15] | Potency [16] | Potency [17] | Potency [18]
